Peg3 prom inh: inhibitors of Peg3 promoter. HeLa PEG-Prom luciferase reporter, luminescence, overnight. inhibition, % at 20 µM. hit rate 1.7% among 360,000. AID 588405;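 active = inhibition of at least 50% at 20 µM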
CF NFkB inh: cystic fibrosis NF-kB activation inhibition; KKLEB NF-kB-GFP reporter, PAF-induced, GFP fluorescence overnight; inhibition, % at 5 µM; hit rate 0.86% among 360,000; AID 588850;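 active = at least 50% inhibition at 5 µM, scaled per plate between neutral and stimulator controls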;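 note: PAF is a Pseudomonas aeruginosa culture filtrate used as stimulus; plate controls were PAF-stimulated DMSO wells for no effect and unstimulated DMSO wells for full effect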
HIF-2a block: inhibitors of HIF-2a. 786-0 RCC cells HIF-2a reporter, luciferase luminescence, overnight. inhibition, % at 18.8 µM. hit rate 0.72% among 360,000. AID 624352;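 active = inhibition of the luminescence signal of 40% or more relative to plate controls, in a single-dose primary screen at 18.75 µM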
Shn3 inh set2: Schnurri-3 reporter inhibition in Clone20 osteoblasts; inhibition, % at 12.5 µM; Clone20 osteoblast Shn3 3'UTR firefly luciferase, 24 h; AID 588674; hit rate 0.52% among 360,000;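 active = mean inhibition of at least 75% with every replicate also reaching 75%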;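 note: 0% = median of neutral control wells and 100% = pilot-screen positive control compound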
KKLEB cytotox: CF airway cell cytotoxicity counter-screen; KKLEB CF airway cells viability, ATPlite luminescence, overnight; stronger effect = lower value; cells stimulated with P. aeruginosa culture filtrate; activity change (cytotoxicity), % at 5 µM; hit rate 0.36% among 360,000; AID 602141;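 active = corrected activity change at or below -50% at 5 µM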
MITF TRPM1 inh: reduces MITF-dependent TRPM1 promoter luciferase signal | inhibition, % at 12.5 µM | SK-MEL-5 TRPM1 promoter luciferase, 24 h | hit rate 0.83% among 330,000 | AID 488899;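 active = mean inhibition across replicates of 60% or more, whatever share of single replicates reaches that level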
CF NFkB inh conf: confirmation of cystic fibrosis induced NF-kB inhibitors. inhibition, % at 5 µM. AID 602472. shares compounds with CF NFkB inh. hit rate 64% among 1,300. KKLEB CF airway cells, PAF-induced NF-kB-GFP fluorescence, overnight; in the data active = inhibition above about 40%;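 note: stimulus PAF is a Pseudomonas aeruginosa filtrate and not platelet activating factor; plate controls were DMSO wells with stimulus for no effect and unstimulated DMSO wells for full effect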
Mdm2 MdmX conf: Mdm2/MdmX (human) interaction inhibition, confirmed. shares compounds with HIF-2a block. SaOS-2 split-luciferase Mdm2/MdmX complementation, luminescence. inhibition, % at 8 µM. hit rate 99% among 740;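 active = mean inhibition of the luminescence signal across two replicates at or above 26 percent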
Target sequence (O15151 whole entry, looked up): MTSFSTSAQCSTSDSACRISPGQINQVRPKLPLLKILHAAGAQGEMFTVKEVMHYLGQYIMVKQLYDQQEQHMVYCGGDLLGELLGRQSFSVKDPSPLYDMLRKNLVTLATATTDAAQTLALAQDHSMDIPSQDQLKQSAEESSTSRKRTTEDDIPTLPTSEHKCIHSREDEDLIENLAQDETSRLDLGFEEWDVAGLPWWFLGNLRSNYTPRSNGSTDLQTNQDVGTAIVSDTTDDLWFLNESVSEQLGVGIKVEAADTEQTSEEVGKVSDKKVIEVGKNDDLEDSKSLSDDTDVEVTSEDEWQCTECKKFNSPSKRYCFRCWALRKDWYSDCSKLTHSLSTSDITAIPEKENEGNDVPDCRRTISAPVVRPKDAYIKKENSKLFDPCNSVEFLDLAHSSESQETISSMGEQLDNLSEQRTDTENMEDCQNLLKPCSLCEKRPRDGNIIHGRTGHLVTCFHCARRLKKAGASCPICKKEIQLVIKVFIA
Target sequence (Q00987 whole entry, looked up): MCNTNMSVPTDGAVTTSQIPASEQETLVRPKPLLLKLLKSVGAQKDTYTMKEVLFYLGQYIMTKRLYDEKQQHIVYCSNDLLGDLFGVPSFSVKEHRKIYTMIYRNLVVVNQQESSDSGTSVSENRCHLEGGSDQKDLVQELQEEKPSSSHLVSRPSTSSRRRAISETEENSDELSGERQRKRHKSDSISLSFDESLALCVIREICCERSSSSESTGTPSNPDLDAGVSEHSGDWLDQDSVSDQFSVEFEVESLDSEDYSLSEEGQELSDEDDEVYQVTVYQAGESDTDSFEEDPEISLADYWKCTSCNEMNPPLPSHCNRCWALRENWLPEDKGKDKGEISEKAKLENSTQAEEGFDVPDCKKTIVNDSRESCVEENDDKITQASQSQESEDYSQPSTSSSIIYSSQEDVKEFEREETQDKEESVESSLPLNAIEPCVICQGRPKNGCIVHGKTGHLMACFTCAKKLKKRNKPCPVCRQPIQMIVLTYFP
HIF-2a inh conf: confirmation of HIF-2a inhibitors | shares compounds with HIF-2a block | hit rate 56% among 1,800 | 786-0 RCC cells, HIF-2a luciferase reporter luminescence, overnight | inhibition, % at 18.8 µM;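 active = mean inhibition across four replicates of at least 40 percent at the single tested concentration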
HIF-1a counter: inhibits HIF-1a reporter, a counter-screen for HIF-2a inhibitors; shares compounds with HIF-2a block; MiaPaCa-2 HIF-1a luciferase reporter, desferoxamine, overnight; inhibition, % at 18.8 µM; hit rate 72% among 1,800;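 active = mean inhibition of the reporter signal across four replicates at the single tested dose of 50% or more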
* hit, by the source's call; ? = inconclusive; . = no result shown. Most compounds without a hit are left out; they make up all but 2.8% or so of the library.

SMILES	Peg3 prom inh	CF NFkB inh	HIF-2a block	Shn3 inh set2	KKLEB cytotox	MITF TRPM1 inh	CF NFkB inh conf	HIF-2a inh conf	HIF-1a counter	others
Cc1[nH]c2ccccc2c(=O)c1C(=O)/C=C/c1ccccc1	105*	60*	90*	50	-28	85*	46*	85*	105*	Mdm2 MdmX conf=103*
C[C@@H]1[C@@H](Sc2ccccc2)CC(=O)O[C@@H]1c1ccc(-c2ccccc2)cc1	97*	62*	98*	-24	-48	11	-74	6	101*	Mdm2 MdmX conf=103*
COc1ccc(C(=O)Nc2ccccc2C(=O)NCc2cccnc2)cc1OC	14	8	2	-3	0	1	.	.	.
c1cncc(CNc2ncnc3ccc(-c4ccoc4)cc23)c1	19	80*	11	13	0	7	88*	.	.	Mdm2 MdmX conf=87*
C[C@@]12CCC=C[C@H]1[C@H](c1ccc(/C=C/c3ccccc3)cc1F)N(Cc1ccccc1)C2=O	11	22	19	-1	-9	-13	.	.	.
Cc1cccc(N(Cc2cc(=O)[nH]c3ccccc23)C(=O)CCl)c1	95*	72*	65*	-3	-26	76*	108*	90*	104*	Mdm2 MdmX conf=102*
C[C@@H]1CC2[C@@H]3CC[C@H]4CC(=O)CC[C@]4(C)C3=CC[C@]2(C)[C@@]1(O)C(=O)CO (stereo not given in full)	4	-15	-9	21	1	-2	.	.	.
CC(=O)OCCCNc1cc(Sc2ccc(Cl)cc2)c2nonc2c1[N+](=O)[O-]	103*	70*	79*	?	-8	75*	53*	-9	97*
COc1cccc(CNC(=O)C2CSC3(C)CCC(=O)N23)c1 (stereo not given)	-13	6	-6	2	-18	-2	.	.	.
COc1ccc(CCN(C)C2CCCN(C(=O)Cn3cnnn3)C2)cc1OC (stereo not given)	-11	7	-29	2	2	3	.	.	.
C#CCN(C[C@@H]1[C@@H](OC(=O)NCc2ccco2)[C@@H](OC(=O)NCc2ccco2)Cn2c(=O)ccc(=O)n21)S(=O)(=O)c1ccc(C)cc1	95*	66*	43*	-5	-21	.	52*	44*	107*
Cn1c(Sc2ccc(Br)cc2)c(C=O)c2ccccc21	37	67*	30	20	-12	11	98*	.	.	Mdm2 MdmX conf=87*
CC(=O)N[C@@H](Cc1c[nH]c2ccccc12)C(=O)NC1CC1	21	2	13	6	0	5	.	.	.
CCOC(=O)c1cc2c(s1)-c1c(C)cccc1OC2	-220	8	-220	-64	-4	.	.	.	.
COc1cc(/C=N/Nc2nc(N3CCCC3)nc(N3CCCC3)n2)ccc1OCc1ccccc1F	-83	-25	0	1	2	-63	.	.	.
CCC(C)Nc1nc(N)c([N+](=O)[O-])c(Nc2cc(OC)ccc2OC)n1 (stereo not given)	47	38	22	5	-21	5	.	.	.
COc1cc(NC(=O)Cn2ncc(Cl)c(Cl)c2=O)c(C)cc1[N+](=O)[O-]	98*	93*	93*	97*	-37	103*	100*	98*	106*
COC(=O)c1ccc2c(c1)C(C)(C)C(/C=C/c1ccccc1O)=[N+]2C	105*	64*	96*	97*	-39	105*	97*	99*	105*	Mdm2 MdmX conf=103*
CCOc1ccc(N(C(=O)c2ccc3c(c2)OCO3)C2C=CS(=O)(=O)C2)cc1 (stereo not given)	-20	12	3	-12	-2	-12	.	.	.
CCOc1ccccc1NC(=O)c1nc(S(=O)(=O)Cc2ccccc2)ncc1Cl	99*	80*	90*	96*	-31	78*	94*	99*	104*
CCOC(CCNC(=O)c1cn(CCOC)c(=O)c2c1c1ccccc1n2C)OCC	-4	13	-150	-29	-6	-10	.	.	.
CC1=CC(C)(C)Nc2ccc(OC(=O)CCN3C(=O)c4ccccc4C3=O)cc21	104*	71*	91*	53	5	22	-24	89*	95*
COC(=O)c1cc(F)c(-n2cncn2)c(F)c1	20	-4	9	4	-5	6	.	.	.
Cc1nc(SC(C)C(=O)NCC2CCCO2)c2cc(-c3ccccc3)sc2n1 (stereo not given)	-122	-24	-188	52	3	-19	.	.	.	Mdm2 MdmX conf=101*
Cc1nc2nc(C(F)(F)F)[nH]c2nc1C	3	0	3	-26	-1	.	.	.	.
SMILES	Peg3 prom inh	CF NFkB inh	HIF-2a block	Shn3 inh set2	KKLEB cytotox	MITF TRPM1 inh	CF NFkB inh conf	HIF-2a inh conf	HIF-1a counter	others
O=C(/C=C/c1ccc([N+](=O)[O-])cc1)c1ccccc(=O)c1O	107*	68*	59*	59	-9	69*	-88	91*	103*
COC(CN(C(=O)CCl)C(C(=O)NC1CCCCC1)c1ccccc1C)OC (stereo not given)	64*	54*	47*	2	-41	27	-6	10	84*
CCOC(=O)c1ccc(N2N=C(C)/C(=C/C=C/c3ccco3)C2=O)cc1	-21	-38	-4	-14	12	6	.	.	.
Cc1ccccc1NC(=O)COC(=O)c1ccc(S(C)(=O)=O)c([N+](=O)[O-])c1	89*	53*	93*	0	-20	19	27	15	0
O=C(NCc1ccc2c(c1)OCO2)c1nc(S(=O)(=O)Cc2ccccc2F)ncc1Cl	106*	86*	88*	95*	-2	91*	42*	68*	70*	Mdm2 MdmX conf=102*
O=C(/C=C/c1ccc(Br)cc1)c1ccc(NC2=NCCCS2)cc1	108*	56*	67*	71	-11	55	-13	-27	107*
S=C(NCCCN1CCOCC1)N1CCN(c2nc(-c3ccccc3)cs2)CC1	-4	5	1	41	-4	8	.	.	.
Cc1csc(CNc2ncnc3ccc(-c4ccoc4)cc23)c1	-21	71*	-2	-3	-20	-11	83*	.	.	Mdm2 MdmX conf=87*
C[C@@H]1CN([C@@H](C)CO)C(=O)c2cc(-c3ccncc3)cnc2O[C@H]1CN(C)C(=O)c1cccc(F)c1	-1	-18	12	-23	13	.	.	.	.
Cc1ccc(S(=O)(=O)n2cnc3cc([N+](=O)[O-])ccc32)cc1C	8	6	7	-22	-1	-15	.	.	.

Bioassay records from PubChem BioAssay.
